Compound activity (PubChem BioAssay)
TRHR enhancer: allosterically enhances the human TRH receptor. P34981. TRHR cells, fluo-8 calcium fluorescence, EC20 TRH enhancement. enhancement, % at 2 µM. 360,000 compounds, 0.66% hits. AID 493056; in the data active = enhancement above about 30%; note: 0% is about no effect
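TRHR-expressing cells loaded with fluo-8 calcium dye were read kinetically (ex 480/em 530) during compound addition, then stimulated with an EC20 of TRH (10 nM final). Enhancement of the Gq-mediated intracellular calcium response was scored.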
D1 antag: human D1 dopamine receptor antagonism | HEK293 TREx D1 cells, calcium flux, dopamine EC80; hits give low values | activity change, negative = inhibition, % at 10 µM | 360,000 compounds, 3.2% hits | P21728; in the data active = activity change below about -30%; note: % is set by controls: 0 for no effect and ±100 for the full control effect
Target sequence (P21728 whole entry, looked up): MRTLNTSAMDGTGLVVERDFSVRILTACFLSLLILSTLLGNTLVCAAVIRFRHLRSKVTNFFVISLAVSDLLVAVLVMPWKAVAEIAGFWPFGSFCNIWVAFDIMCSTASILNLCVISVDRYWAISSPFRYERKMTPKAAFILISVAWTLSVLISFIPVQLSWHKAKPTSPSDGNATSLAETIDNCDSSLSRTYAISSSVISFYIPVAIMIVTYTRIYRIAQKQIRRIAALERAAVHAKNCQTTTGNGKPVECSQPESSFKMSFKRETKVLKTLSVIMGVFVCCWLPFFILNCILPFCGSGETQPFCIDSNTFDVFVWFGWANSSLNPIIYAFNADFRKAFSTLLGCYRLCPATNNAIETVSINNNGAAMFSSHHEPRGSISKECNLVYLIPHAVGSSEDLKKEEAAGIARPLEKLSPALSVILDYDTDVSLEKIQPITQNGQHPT
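Using tetracycline-induced force-coupled D1 Hek293 cells and a calcium dye, signals were followed for 180 s after compound, then for 180 s after EC80 dopamine, to detect inhibitors.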
TRHR agonist: TRH receptor (human) agonism; P34981; TRHR cells, calcium flux fluo-8, FDSS agonist mode; activation, % at 2 µM; 360,000 compounds, 0.18% hits; note: 0% is about no effect
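Fluo-8-loaded TRHR cells; 10 s baseline, compound added, kinetic Ca2+ fluorescence read 1/s, agonist mode.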
D1 ag: human D1 receptor agonism. P21728. HEK293 T-REx D1 cells, calcium flux, agonist mode. activation, % at 2 µM. 360,000 compounds, 1% hits; note: 0% is about no effect
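Tetracycline-induced HEK293 TREx D1 cells, force-coupled to calcium signalling, were dye-loaded with a no-wash calcium kit. Compound was pin-added after a 10 s baseline. Fluorescence was read kinetically at 1 cycle/s for 180 s, with calcium rises flagged as agonism.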
D1 PAM: potentiators of human D1 dopamine receptor; P21728; HEK293 TREx D1 cells, calcium flux, dopamine EC20 potentiation; potentiation, % at 10 µM; 360,000 compounds, 0.036% hits; AID 504651; in the data active = potentiation above about 30%; note: 0% is about no effect
* = called active by the depositor; . = not tested or not shown. This is a sample that favours compounds with a hit; in the whole collection about 4.6% have one here. Cut-off read from the data, not from the text of the source, unless noted: active = activation above about 30%; inactive = the rest.

SMILES	TRHR enhancer	D1 antag	TRHR agonist	D1 ag	D1 PAM
CC(C)CCn1c(N2CCCC2)nc2c1c(=O)[nH]c(=O)n2C	-8	-38*	-1	4	-5
COc1cccc(NC(=S)NC(=O)Cc2ccc(Cl)cc2)c1	2	0	4	68*	-6
c1ccc2c(c1)nc(NCc1ccc3c(c1)OCO3)n2CCN1CCOCC1	5	-30*	-1	0	-7
COc1ccc(C(=O)/C=C/c2cc(OC)c(O)c(OC)c2)c(F)c1	6	-5	-2	52*	-4
CCN(CC)c1ccc2cc(S(=O)(=O)c3ccc(Cl)cc3)c(=O)oc2c1	7	-7	110*	272*	21
COc1ccc(C(=O)/C(C#N)=N/Nc2ccccc2[N+](=O)[O-])cc1	-6	-17	0	12	-8
COc1cccc(C(=O)Oc2c(Sc3ccc(C)cc3)c(C)nn2C(C)(C)C)c1OC	5	16	1	7	1
COc1cccc(NS(=O)(=O)c2ccc(C)c(C(=O)N3CCCCC3)c2)c1	-1	18	-1	6	10
Cc1ccc(C)c(OCCn2cc(C(=O)O)c3ccccc32)c1	-4	-40*	0	4	-11
COc1ccc(NC(=S)N2CCC(Cc3ccccc3)CC2)cc1OC	1	-53*	-1	3	-11
CCC(CC)C(=O)Nc1ccc(Sc2ccc([N+](=O)[O-])cc2)cc1	4	-35*	0	31*	-8
Cc1ccc(CNC(=O)c2nc(SCc3ccc(F)cc3)ncc2Cl)cc1	42*	4	4	21	2
COC(=O)c1cc(NC(=O)c2ccc(F)cc2)cc(C(=O)OC)c1	-6	13	0	1	3
O=S(=O)(Nc1cccc(C(F)(F)F)c1)c1ccc(NS(=O)(=O)c2ccc3c(c2)OCCO3)cc1	1	9	0	2	1
CCCC(=O)c1ccc(N2CCN(C(=O)c3cccs3)CC2)c(F)c1	7	-12	0	3	-4
Cc1ccc(C(=O)NC(=S)Nc2ccccc2C(F)(F)F)cc1C	-1	8	-1	-3	6
Cc1ccc(S(=O)(=O)Nc2ccc3c(c2)nc(CN2CCCC2)n3C)cc1	14	-14	1	49*	-2
CCCCCn1c(=O)[nH]c2cc(C(=O)N3CCN(c4cccc(OC)c4)CC3)ccc2c1=O	4	-22	0	2	0
O=S(=O)(NCc1ccco1)c1cccc(S(=O)(=O)N2CCCCC2)c1	32*	-4	0	2	5
CC(C)Cn1c2c(c(=O)[nH]c1=O)C(C(F)(F)F)(C(F)(F)F)N=C(CCC1CCCCC1)N2	5	0	1	31*	8
C[C@H](NC(=O)c1nc[nH]c1C(=O)NCc1ccccc1)c1ccccc1	-11	-41*	1	1	-4
Oc1ccccc1Nc1nc(NCc2ccco2)c2ccccc2n1	0	-23	-1	4	-12
COc1ccccc1OCCn1cc(C(=O)c2ccco2)c2ccccc21	-2	-7	1	24	-5
O=C(Cn1cc(C(F)(F)F)ccc1=O)N1CCc2ccccc2C1	7	-1	0	4	5
Cc1cc(-c2ccc(C)c(S(=O)(=O)NCCCN3CCN(c4ccccc4)CC3)c2)on1	-3	-77*	0	10	-19
SMILES	TRHR enhancer	D1 antag	TRHR agonist	D1 ag	D1 PAM
COc1cccc(C(=O)N2CCc3cc(OC)c(OC)cc3C2COc2ccc3c(C)cc(=O)oc3c2)c1 (stereo unspecified)	1	-27	0	2	-1
CCC1(c2ccc(Cl)cc2)NC(=O)N(Cc2ccc(C(=O)OC)cc2)C1=O (stereo unspecified)	8	-31*	12	30	-5
Cc1cc(C)c(S(=O)(=O)c2ccc(Cl)cc2)c(=O)[nH]1	6	4	0	2	3
O=C(Nc1ccc2nc(-c3ccco3)c(-c3ccco3)nc2c1)N1CCCC1	1	-8	1	2	0
CC(=O)Nc1ccc(C2=CC(=O)C[C@H](c3ccc(Cl)cc3)C2)cc1	1	-53*	0	1	-6
Cc1nn(C)c(Cl)c1NC(=O)OCc1ccc(F)cc1	8	-61*	-1	27	-10
Fc1ccc(-n2cc(CNCCc3ccncc3)c(-c3ccccc3Cl)n2)cc1	0	-32*	1	10	-2
CC1SC(C)C(=O)N(CC(=O)NCc2ccc(F)cc2)C1=O (stereo unspecified)	39*	8	0	0	-1
Cc1c(NC(=S)NC(=O)c2ccc(-c3ccc(Cl)cc3)o2)cccc1C(=O)O	5	-31*	0	-4	-5
O=C(O)c1cc(NC(=O)c2ccccc2F)cc(NC(=O)c2ccccc2F)c1	4	17	-3	5	-2
Cc1cccc(CN2CCN(CC(=O)Nc3c(C)cccc3C)S2(=O)=O)c1	0	3	36*	5	4
CC(C)C[C@H]1CN=C(Nc2ccccc2)N1CCCC1CCCCC1	2	2	2	24	3
CCOc1ccc(C(=O)N(Cc2nc(-c3cccc(C)c3)no2)C(C)C)cc1	12	-17	-1	47*	1
Cc1cc(-c2ccc(S(=O)(=O)Nc3ccccc3F)s2)on1	-3	-23	0	5	-2
CC(C)c1ccccc1NC(=O)COC(=O)COc1ccccc1[N+](=O)[O-]	-1	18	0	3	-2
COc1ccc(C(CNC(=O)c2ccc(Br)o2)N2CCN(C)CC2)cc1 (stereo unspecified)	-2	2	0	1	-4
COc1ccc(Cn2c(C(=O)O)c(CNCc3ccc(C)o3)c3ccc(OC)cc32)cc1	0	7	0	0	0
Cc1sc(NC(=O)C2CCCCC2C(=O)O)c(C(N)=O)c1-c1ccccc1 (stereo unspecified)	4	8	0	3	4
